Experimental data taken from PubChem BioAssay (Tox21).
Several values for one entry are separate records, joined by “and”; a condition that tells them apart may be missing. Identical values can stand only once. Inconclusive results are not listed. Activity calls are given as the source filed them. Unless noted, the call rests on the fitted dose curve; in most records, active means well fitted curve in the direction sought with a large enough effect in the repeat runs; inconclusive means weak or mixed curves; inactive means no such curve, though single readings can be large; an effect the other way counts as inactive or inconclusive.

Legend:
[1] = qHTS assay for small molecules that induce genotoxicity in human embryonic kidney cells expressing luciferase-tagged ATAD5 - cell viability (AID 651634; calls by dose curve; further: nearly all actives have a fitted effect of over 25% in size; further: potency means the concentration at half of the fitted maximal effect)
Outline: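 Fluorescence from CellTiter-Fluor, reporting protease activity within live cells, served as the viability read-out. HEK293T cells carrying luciferase-tagged ATAD5 had been treated with compound for 15.5 hr at 37C.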

[2] = qHTS assay for small molecule disruptors of the mitochondrial membrane potential - cell viability (AID 720634; calls by dose curve; further: nearly all actives have a fitted effect of over 20% in size; further: potency means the concentration at half of the fitted maximal effect)
Outline: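 Cells: HepG2, 2,000/well, attached overnight. Compound 1 hr, 37 C/5% CO2. +m-MPI dye, +CellTiter-Glo 30 min RT. Readout: luminescence (ATP).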

[3] = qHTS assay for small molecule disruptors of the mitochondrial membrane potential (AID 720635); further: potency means the concentration at half of the fitted maximal effect
Outline: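 Mitochondrial membrane potential tracked with Mito-MPS dye, red aggregates (ex 540/em 590 nm) against green monomers (ex 490/em 535 nm). Compound treatment 1 hr at 37C, dye 30 min in HepG2.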

[4] = qHTS assay to test for compound auto fluorescence at 590 nm (red) in HepG2 cells (AID 720674)
Outline: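 1 hr compound incubation on HepG2 cells, 37 C, 5% CO2; plate read ex 540 nm / em 590 nm; intensities reported as Rose Bengal sodium equivalents.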

[5] = qHTS assay to test for compound auto fluorescence at 535 nm (green) in HepG2 cells (AID 720675)
[6] = qHTS assay to test for compound auto fluorescence at 460 nm (blue) in HEK293 cells (AID 720678)
Outline: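 HEK293, 2,000 cells/well, 10% dialyzed FBS; attach 4-5 hr 37C; pin compound or DMSO; o/n 37C/5% CO2; fluorescence 405/460 nm; triamterene-equivalent units.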

[7] = qHTS assay to test for compound auto fluorescence at 590 nm (red) in HEK293 cells (AID 720679)
Outline: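 Intensity at 540nm excitation and 590nm emission is reported as Rose Bengal sodium-equivalent autofluorescence. Measurements followed overnight exposure (37C, 5% CO2) of HEK293 cells, 2,000 per well, to 23 nL compound.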

[8] = qHTS assay to test for compound auto fluorescence at 535 nm (green) in HEK293 cells (AID 720680)
[9] = qHTS assay to test for compound auto fluorescence at 460 nm (blue) in HEK293 cell free culture (AID 720681)
Outline: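 Blue fluorescence (Ex 405/Em 460 nm, triamterene-equivalent) was read immediately after pin transfer of compound or DMSO into medium (DMEM, 10% FBS) without cells.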

[10] = qHTS assay to test for compound auto fluorescence at 535 nm (green) in HEK293 cell free culture (AID 720682)
Outline: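 Fluorescein serves as the green reference fluorophore; each compound's intrinsic emission at 535 nm (excitation 485 nm) is reported as an equivalent amount of that dye, measured in serum-containing DMEM without cells.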

[11] = qHTS assay to test for compound auto fluorescence at 590 nm (red) in HEK293 cell free culture (AID 720683)
Outline: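 Red-channel autofluorescence of compounds in culture medium (DMEM, 10% FBS), no cells, measured at 540/590 nm. Rose Bengal sodium is the reference fluorophore for equivalence.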

[12] = qHTS assay to test for compound auto fluorescence at 460 nm (blue) in HepG2 cell free culture (AID 720685)
Outline: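 Compound (23 nL) or DMSO pinned into cell-free MEM with 10% FBS; blue fluorescence read at 405/460 nm excitation/emission, expressed as auto-fluorescence equivalency to triamterene.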

[13] = qHTS assay to test for compound auto fluorescence at 460 nm (blue) in HepG2 cells (AID 720687)
Outline: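 Blue-channel autofluorescence (Ex/Em 405/460 nm, triamterene-equivalent) was measured after 1 hr compound exposure at 37 C, 5% CO2. Cells were HepG2, plated overnight at 37 C in MEM plus 10% FBS.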

[14] = target: Glucocorticoid receptor (Homo sapiens) (UniProt P04150); test: qHTS assay to identify small molecule agonists of the glucocorticoid receptor (GR) signaling pathway (AID 720691; active means well fitted activation curve with a large enough effect in the signal ratio in the repeat runs, not every such curve was filed as active; the % refers to the signal ratio)
Outline: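 Fluorescence intensity from LiveBLAzer B/G FRET substrate (2 h, room temperature) reports beta-lactamase expression driven by the glucocorticoid response element in GR-bla HeLa cells after 18 h compound exposure at 37 C.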

[15] = target: Glucocorticoid receptor (Homo sapiens) (UniProt P04150); test: qHTS assay to identify small molecule antagonists of the glucocorticoid receptor (GR) signaling pathway (AID 720692; active means well fitted inhibition curve with a large enough effect in the signal ratio in the repeat runs, not every such curve was filed as active; the % refers to the signal ratio; further: potency means the concentration at half of the fitted maximal effect)
Outline: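 HeLa GR-bla cells; cmpd + dex 5 nM final, 18 h 37 C; LiveBLAzer B/G FRET substrate 2 h RT; fluorescence intensity read. Antagonist mode, qHTS.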

[16] = qHTS assay for small molecule agonists of the p53 signaling pathway - cell viability (AID 651633; calls by dose curve; further: nearly all actives have a fitted effect of over 30% in size; further: potency means the concentration at half of the fitted maximal effect)
Outline: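 Viability counter-read: CellTiter-Glo luminescence (30 min, room temperature) in the same p53RE-bla plates. These plates had been exposed to compounds for 16 h at 37 C.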

[17] = qHTS assay to test for compound auto fluorescence at 590 nm (red) in HepG2 cell free culture (AID 720684)
Outline: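 Steps: dispense MEM/10% FBS medium, no cells; pin compound or DMSO vehicle; read red channel, Ex/Em 540/590 nm. Output given as Rose Bengal sodium equivalents.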

[18] = qHTS assay to test for compound auto fluorescence at 535 nm (green) in HepG2 cell free culture (AID 720686)
[19] = qHTS assay for small molecules that induce genotoxicity in human embryonic kidney cells expressing luciferase-tagged ATAD5 (AID 651632); further: nearly all actives have a fitted effect of over 15% in size
Outline: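 ATAD5-luc HEK293T, 2,000 cells/well; cpd or DMSO pin-transferred; 16 hr, 37C/5% CO2; Amplite 30 min RT; luminescence.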
On the % scale 0 is the no-effect control and ±100 the full control effect.

Chain of Glucocorticoid receptor (Homo sapiens) (P04150 whole entry, looked up): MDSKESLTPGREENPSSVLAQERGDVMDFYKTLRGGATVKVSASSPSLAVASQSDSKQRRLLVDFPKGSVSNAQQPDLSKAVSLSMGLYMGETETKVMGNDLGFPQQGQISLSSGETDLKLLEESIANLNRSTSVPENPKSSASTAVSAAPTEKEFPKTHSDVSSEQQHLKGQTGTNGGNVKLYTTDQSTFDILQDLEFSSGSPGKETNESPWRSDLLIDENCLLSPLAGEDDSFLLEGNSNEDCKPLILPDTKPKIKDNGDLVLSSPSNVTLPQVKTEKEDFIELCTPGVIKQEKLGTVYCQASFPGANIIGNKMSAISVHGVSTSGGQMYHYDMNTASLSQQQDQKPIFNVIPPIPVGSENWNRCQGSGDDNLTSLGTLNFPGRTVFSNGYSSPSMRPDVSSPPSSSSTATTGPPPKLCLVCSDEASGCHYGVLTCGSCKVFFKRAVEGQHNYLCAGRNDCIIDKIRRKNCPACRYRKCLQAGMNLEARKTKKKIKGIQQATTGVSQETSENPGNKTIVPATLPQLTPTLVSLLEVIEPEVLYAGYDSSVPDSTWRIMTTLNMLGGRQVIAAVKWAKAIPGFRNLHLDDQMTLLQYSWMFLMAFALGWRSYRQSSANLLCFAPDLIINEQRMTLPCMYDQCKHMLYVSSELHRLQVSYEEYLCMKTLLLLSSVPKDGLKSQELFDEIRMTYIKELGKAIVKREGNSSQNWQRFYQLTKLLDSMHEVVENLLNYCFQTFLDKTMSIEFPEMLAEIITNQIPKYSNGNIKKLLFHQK

C=CC(=O)OCCCCOC(=O)C=C
active: Potency [1] 54.5 µM | Potency [15] 24.5 µM
inactive: Potency [2] | Potency [3] | outcome [4] | outcome [5] | Potency [6] | outcome [7] | outcome [8] | Potency [9] | outcome [10] | outcome [11] | Potency [12] | Potency [13] | Potency [14]

CCCCN(CCCC)C(=S)[S-].CCCCN(CCCC)C(=S)[S-].[Zn+2]
inactive: Potency [2] | outcome [4] | outcome [5] | Potency [6] | outcome [7] | outcome [8] | Potency [9] | outcome [11] | outcome [17] | Potency [12] | outcome [18] | Potency [13]
active: Potency [16] 9.44 µM and 61.1 µM | Potency [3] 27.3 µM

CCOP(=S)(OCC)OC(Cl)C(Cl)(Cl)Cl (centres undefined)
active: Potency [3] 61.1 µM
inactive: Potency [19] | Potency [1] | outcome [4] | outcome [5] | Potency [6] | outcome [7] | outcome [8] | Potency [9] | outcome [10] | outcome [11] | outcome [17] | Potency [12] | outcome [18] | Potency [13] | Potency [14] | Potency [15]

CC1(c2ccc(Oc3ccccc3)cc2)OC(=O)N(Nc2ccccc2)C1=O (centres undefined)
active: Potency [3] 3.88 µM
inactive: Potency [19] | Potency [1] | outcome [4] | outcome [5] | Potency [6] | outcome [7] | outcome [8] | Potency [9] | outcome [10] | outcome [11] | Potency [12] | outcome [18] | Potency [13]

O=[N+]([O-])c1cc(C(F)(F)F)c(Cl)c([N+](=O)[O-])c1Cl
active: Potency [16] 27.3 µM | Potency [1] 24.3 µM | Potency [2] 15.4 µM
inactive: outcome [4] | outcome [5] | Potency [6] | outcome [7] | outcome [8] | Potency [9] | outcome [10] | outcome [11] | Potency [12] | outcome [18] | Potency [13]

CN(C)S(=O)(=O)N(SC(F)(Cl)Cl)c1ccccc1
inactive: Potency [19] | outcome [4] | outcome [5] | Potency [6] | outcome [7] | outcome [8] | Potency [9] | outcome [10] | outcome [11] | outcome [17] | Potency [13]
active: Potency [2] 61.1 µM | Potency [3] 4.86 µM

CC(=O)[O-].CC(=O)[O-].[Hg+2]
active: Potency [16] 1.93 µM | Potency [1] 54.5 µM
inactive: outcome [4] | outcome [5] | Potency [6] | outcome [7] | outcome [8] | Potency [9] | outcome [11] | outcome [17] | Potency [12] | outcome [18] | Potency [13]

CC(=O)[O-].[Tl+]
inactive: outcome [4] | outcome [5] | Potency [6] | outcome [7] | outcome [8] | Potency [9] | outcome [11] | outcome [17] | Potency [12] | Potency [13]
active: Potency [16] 43.5 µM

CN(C)C(=S)[S-].CN(C)C(=S)[S-].[Cu+2]
inactive: Potency [16] | Potency [2] | fluorescence, relative to Rose Bengal [4] 0.166% [at 18.6 µM] | fluorescence, % of fluorescein control [5] -0.0148% [at 18.6 µM] | fluorescence, % of triamterene [6] -0.0228% [at 18.6 µM] | fluorescence, % of fluorescent control [7] 0.0936% [at 18.6 µM] | fluorescence, % of fluorescein [8] -0.0159% [at 18.6 µM] | fluorescence, % of fluorescent control [9] -0.0097% [at 18.6 µM] | activity change [10] 0.0031% [at 18.6 µM] | fluorescence, % of fluorescent control [11] 0.0139% [at 18.6 µM] | fluorescence, % of fluorescent control [12] -0.0974% [at 18.6 µM] | fluorescence, % of fluorescent control [13] 0.125% [at 18.6 µM]
active: Potency [1] 0.836 µM
